Assay outcomes as filed in PubChem.
The list is not random: actives were taken first. Their share in the collection is about 3.5%.
Autofluor counter = counter-screen for toxin protease inhibitors: compound fluorescence; compound autofluorescence counterscreen, microsphere flow cytometry; hits give high values; fluorescence intensity (test concentration not listed); 360,000 tested, 3.1% active; AID 624483; in the data active = fluorescence intensity above about 16000; inconclusive = no clear call, values can overlap the other calls
Anthrax LF inh2 = inhibitors of Bacillus anthracis lethal factor protease | P15917 | 360,000 tested, 0.12% active | multiplex microsphere protease cleavage assay, LF | inhibition, % at 10 µM | AID 588501; note: plate controls were buffer without enzyme for full effect and enzyme alone for no effect
Target sequence (P15917 whole entry, looked up): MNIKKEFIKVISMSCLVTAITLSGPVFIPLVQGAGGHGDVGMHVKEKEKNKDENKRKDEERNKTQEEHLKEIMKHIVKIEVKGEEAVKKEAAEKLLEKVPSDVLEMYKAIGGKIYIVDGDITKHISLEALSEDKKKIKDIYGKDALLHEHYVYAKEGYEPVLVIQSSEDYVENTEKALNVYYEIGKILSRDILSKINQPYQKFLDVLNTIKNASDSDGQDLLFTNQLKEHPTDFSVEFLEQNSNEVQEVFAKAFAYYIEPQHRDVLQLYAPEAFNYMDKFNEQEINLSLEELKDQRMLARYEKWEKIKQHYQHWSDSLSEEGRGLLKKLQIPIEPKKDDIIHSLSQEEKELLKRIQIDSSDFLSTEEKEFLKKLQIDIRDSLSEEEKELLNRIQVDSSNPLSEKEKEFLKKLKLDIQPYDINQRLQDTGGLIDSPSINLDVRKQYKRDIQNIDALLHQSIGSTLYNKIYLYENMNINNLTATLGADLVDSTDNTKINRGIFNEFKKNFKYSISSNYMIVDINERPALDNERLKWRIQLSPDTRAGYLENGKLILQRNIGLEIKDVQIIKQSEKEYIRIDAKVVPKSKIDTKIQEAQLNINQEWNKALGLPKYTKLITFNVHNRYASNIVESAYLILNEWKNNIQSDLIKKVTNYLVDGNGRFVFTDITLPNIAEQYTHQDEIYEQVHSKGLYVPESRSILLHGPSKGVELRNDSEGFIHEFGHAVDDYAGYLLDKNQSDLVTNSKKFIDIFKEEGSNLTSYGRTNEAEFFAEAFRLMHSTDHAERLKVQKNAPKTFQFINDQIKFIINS
BoNT A protease = blocks Botulinum neurotoxin A light chain protease; multiplex microsphere protease substrate cleavage, flow cytometry; inhibition, % at 10 µM; 360,000 tested, 0.17% active; note: plate controls were buffer without enzyme for full effect and enzyme alone for no effect
BJeLR viability = kills HRASV12-expressing BJeLR cells; BJeLR (HRASV12) viability, CellTiter-Glo ATP luminescence, 48 h; inhibition, % (no concentration beside the values); 300,000 tested, 0.17% active; in the data active = inhibition above about 50%; inconclusive = no clear call, values can overlap the other calls
BoNT-F LC inh = blocks Botulinum neurotoxin F light chain protease; inhibition, % at 10 µM; 360,000 tested, 0.22% active; Multiplex microsphere protease cleavage assay, flow cytometry; in the data active = inhibition above about 35%, passing the limit was not always enough; inconclusive = no clear call, values can overlap the other calls; note: plate controls were buffer without enzyme for full effect and enzyme alone for no effect
The depositor's hits bear a star; ? = inconclusive; / = no result shown. Cut-off read from the data, not from the text of the source, unless noted: active = inhibition above about 30%; inconclusive = no clear call, values can overlap the other calls; inactive = below that.

SMILES	Autofluor counter	Anthrax LF inh2	BoNT A protease	BJeLR viability	BoNT-F LC inh
CCOc1cc(S(=O)(=O)n2cc(-c3ccc(F)cc3)c(N)n2)cc(OCC)c1OCC	2809	-2.1	0.7	9.9	-8.8
COc1ccccc1CCC(=O)NCCCn1ccc2ccccc21	4167	-3.2	-3.5	-4.0	-17.6
CCOC(=O)/C(C(N)=NCc1ccco1)=C(/O)c1ccccc1	23453*	-1.4	-0.2	0.5	-1.9
O=C(OCC#CCSc1nc2ccccc2o1)c1ccco1	22148*	-9.7	?	-5.1	2.5
CC(=O)c1ccc(NS(=O)(=O)c2ccccc2)cc1	21657*	2.7	-1.7	-20.2	-1.3
Cc1csc(NC(=O)CSc2nsc(SCC(=O)Nc3nc(C)cs3)c2C#N)n1	21632*	-9.1	?	-1.5	6.4
OCCN1CCN(C(=S)c2ccc(Cl)cc2)CC1	2092	-0.9	-0.1	-3.0	-2.4
CC(C)c1ccc(O)c(N)c1	4305	-3.1	-0.2	10.0	-6.4
Cc1cc(C(=O)Nc2sc3c(c2C#N)CCC(C)C3)cs1 (stereo not drawn)	17096*	-1.5	-2.1	-4.8	-2.1
COCc1cc(C)n(CC(=O)Nc2cc(C)cc(C)c2)c(=O)c1C#N	1977	-0.6	-0.2	0.3	-0.3
Nc1nc2ccc(Cl)cc2cc1C(=O)NCc1ccc(Oc2ccccc2)cc1	5114	5.4	1.1	/	-2.2
CC(C)NC(=O)c1ccc(-c2cc(C(F)(F)F)ccc2Cl)o1	22154*	-2.4	0.0	1.0	-2.7
COc1ccc(CNC(=O)CCNS(=O)(=O)c2ccc(C)cc2)cc1	4607	-2.8	0.0	0.9	-19.1
COc1ccccc1Nc1nc(N)nc(CSC(=S)N2CCCCC2C)n1 (stereo not drawn)	2757	-0.6	0.2	-3.2	-0.5
COc1ccc2[nH]c(=O)c(CN(c3ccccc3OC)S(=O)(=O)c3ccccc3)cc2c1	6323	2.5	0.0	-13.2	-1.1
CCOC(=O)CNC(=O)COc1ccc(Cl)cc1Br	23269*	-1.6	-0.1	-0.1	-4.4
Cc1cccc(OC(=O)N2CCOCC2)c1	24289*	-3.1	-1.0	/	-0.5
CC(=O)Nc1cccc(C(=O)OC(C(=O)c2ccc(C)c(C)c2)c2ccccc2)c1 (stereo not drawn)	19826*	-12.9	-0.8	6.1	-2.5
C#CCn1c(S(=O)(=O)Cc2ccc(C)cc2)nc(-c2ccccc2)c1-c1ccccc1	17325*	-1.8	11.3	32.6	13.5
COc1ccc(C(NC(=O)C2CCN(CCOc3ccc(Cl)cc3Cl)CC2)c2cccs2)cc1 (stereo not drawn)	4860	2.4	-1.3	/	-12.1
Cc1nn(Cc2cccc(C(=O)N3N=C(C(F)F)CC3(O)C(F)F)c2)c(C)c1[N+](=O)[O-] (stereo not drawn)	24863*	0.3	-4.2	6.9	-6.0
CC1CCC(NC(=O)C2CCC(CNS(=O)(=O)c3ccc4c(c3)C(C)(C)C(=O)N4C)CC2)CC1 (stereo not drawn)	5648	2.6	-0.7	/	-6.0
COc1cc(C2Nc3ccc4ncccc4c3C3=C2C(=O)CCC3)cc(OC)c1OC (stereo not drawn)	3181	1.5	0.1	1.7	-0.6
CC(C)(C)c1ccc(-n2nc(C#N)c(Cl)cc2=O)cc1	3586	-5.0	-0.4	56.0*	-10.6
O=[N+]([O-])c1ccc(O)c(/C=N/Nc2ccccn2)c1	2089	6.6	21.4	21.6	67.4*
SMILES	Autofluor counter	Anthrax LF inh2	BoNT A protease	BJeLR viability	BoNT-F LC inh
Fc1ccc(-c2cc(C(F)(F)F)nc(-n3cccn3)n2)cc1	4886	-1.9	-0.3	3.6	0.6
O=C(Nc1cccc(Br)c1)c1ccc2nc(N3C(=O)CCC3=O)sc2c1	5778	-6.5	0.2	-6.2	-7.9
N#CC1=C(N)N2C(=C(C#N)C13CCCCC3)SC1CCCCC12O (stereo not drawn)	22232*	-1.7	-1.0	9.3	-0.1
CC(=O)N1N=C(c2cccs2)CC1c1cccc([N+](=O)[O-])c1 (stereo not drawn)	3336	-7.9	-0.4	-3.6	5.0
Cc1cccc(C)c1Nc1nnc(SCc2cc([N+](=O)[O-])cc3c2OCOC3)s1	16667*	-4.2	15.3	18.0	15.2
Cc1ccc(CN2CCC(C)(Oc3ccc(Cl)cc3)C2)cc1 (stereo not drawn)	3950	-0.3	-0.3	/	-5.0
CCN1CCc2nc3sc(C(=O)N4CCc5ccccc5C4)c(N)c3cc2C1	5053	-1.7	6.2	0.7	-27.8
COc1ccc(CCC2(C)OCC(CCCCO)O2)cc1 (stereo not drawn)	2707	-2.1	0.7	/	-4.1
O=C(C1CC1)N(Cc1ccco1)c1nc(-c2ccccc2)cs1	23051*	-0.8	-2.1	6.0	-5.5
COc1ccc2cc3cc(C(=O)NCCCN4CCOCC4)oc3nc2c1	2791	-3.2	-0.2	0.3	-18.9
CCOC(=O)C1CCCN(C(=O)c2ccc(OC)cc2)CC1 (stereo not drawn)	3909	-3.8	-0.3	/	-5.5
CN1c2ccccc2C(C)(C)C12CC(c1cccc(S(=O)(=O)N3CCCC3)c1)=NO2 (stereo not drawn)	2509	2.5	1.6	23.5	13.8
COc1ccc(Br)c(Cn2c(C)c(C(=O)NCc3cccc([N+](=O)[O-])c3)sc2=O)c1	5316	-7.1	0.0	/	-3.7
Cc1cc(C)cc(OCCCn2ccnc2)c1	4227	1.7	-3.1	-1.7	6.0
COc1ccc(/C=C/C(=O)OCC(=O)Nc2cc(C(F)(F)F)ccc2Cl)cc1	2728	0.8	-0.3	8.0	0.9
COc1ccccc1N1CCN(S(=O)(=O)c2ccc(F)cc2)CC1	15571	-7.5	1.3	-5.7	4.5
C/C(=N\NC(=O)c1ccccc1Cl)c1ccccn1	3701	4.8	6.1	47.6	30.1
CCn1c(C)nc2cc(C(=O)N/N=C(\C)c3ccccc3O)ccc21	3197	-2.4	-0.6	2.5	1.1
Cc1cccc(N2C(=S)NC3c4cc(Cl)ccc4OC2(C)C3C(=O)N(C)C)c1 (stereo not drawn)	2838	-2.3	0.9	25.4	-6.8
O=[N+]([O-])c1cc(-c2cnc3ccccc3n2)ccc1Oc1ccc(F)cc1	20404*	-0.6	?	-2.2	2.2
CC1=CC(=O)C=C(C)C1=NOS(=O)(=O)c1ccccc1	4860	-0.3	-0.6	82.1*	-17.9
Cn1nc(C(F)(F)F)c(C(=O)Nc2cccc(Cl)c2)c1Cl	25124*	-1.4	-3.4	-11.1	-8.8
Cc1nn(Cc2c(F)c(F)c(F)c(F)c2F)c(C)c1NC(=O)c1c([N+](=O)[O-])cnn1C	22419*	-4.1	2.1	-3.8	1.8
COc1cccc(-c2ccc(NC(=O)C3CCCN(Cc4ccc(CO)o4)C3)cc2)c1 (stereo not drawn)	6160	-0.4	3.6	1.9	4.2
